Data published in the supplement of paper PMC4466140.

Target: ScBbc1
Assay: SPOT peptide array binding signal intensity (averaged, normalized) (arbitrary units (background-subtracted, floor 0; scale differs between SH3 domains)); higher = stronger binding of the SH3 domain to the peptide
Procedure: (§1)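 GST-tagged SH3 domains from S. cerevisiae (Sc), A. gossypii (Ag), C. albicans (Ca) and S. pombe (Sp) were incubated at 10 ug/ml overnight at 4 C on cellulose SPOT membranes carrying 292 synthetic 15-mer peptides mined from the S. cerevisiae proteome (cysteines replaced by serines). Binding was detected with anti-GST antibody, HRP secondary and chemiluminescence, quantified with Genespotter, and reported as normalized spot intensities averaged over biological replicates.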

| Binder | SPOT peptide array binding signal intensity |
| --- | --- |
| VQKRKLPLPGSIASA | 30.1 |

Target: ScBem1-D1
Assay: as above
Procedure: as §1

| Binder | SPOT peptide array binding signal intensity |
| --- | --- |
| VQKRKLPLPGSIASA | 16.5 |

Target: ScBzz1-D1
Assay: as above
Procedure: as §1

| Binder | SPOT peptide array binding signal intensity |
| --- | --- |
| VQKRKLPLPGSIASA | 21.2 |

Target: ScBzz1-D2
Assay: as above
Procedure: as §1

| Binder | SPOT peptide array binding signal intensity |
| --- | --- |
| VQKRKLPLPGSIASA | 10 |

Target: ScCyk3
Assay: as above
Procedure: as §1

| Binder | SPOT peptide array binding signal intensity |
| --- | --- |
| VQKRKLPLPGSIASA | ≤ 0 |

Target: ScFus1
Assay: as above
Procedure: as §1

| Binder | SPOT peptide array binding signal intensity |
| --- | --- |
| VQKRKLPLPGSIASA | ≤ 0 |

Target: ScHof1
Assay: as above
Procedure: as §1

| Binder | SPOT peptide array binding signal intensity |
| --- | --- |
| VQKRKLPLPGSIASA | 0.5 |

Target: ScHse1
Assay: as above
Procedure: as §1

| Binder | SPOT peptide array binding signal intensity |
| --- | --- |
| VQKRKLPLPGSIASA | 63 |

Target: ScLsb1
Assay: as above
Procedure: as §1

| Binder | SPOT peptide array binding signal intensity |
| --- | --- |
| VQKRKLPLPGSIASA | ≤ 0 |

Target: ScLsb2
Assay: as above
Procedure: as §1

| Binder | SPOT peptide array binding signal intensity |
| --- | --- |
| VQKRKLPLPGSIASA | ≤ 0 |

Target: ScLsb3
Assay: as above
Procedure: as §1

| Binder | SPOT peptide array binding signal intensity |
| --- | --- |
| VQKRKLPLPGSIASA | 525 |

Target: ScLsb4
Assay: as above
Procedure: as §1

| Binder | SPOT peptide array binding signal intensity |
| --- | --- |
| VQKRKLPLPGSIASA | 11.5 |

Target: ScMyo3
Assay: as above
Procedure: as §1

| Binder | SPOT peptide array binding signal intensity |
| --- | --- |
| VQKRKLPLPGSIASA | ≤ 0 |

Target: ScMyo5
Assay: as above
Procedure: as §1

| Binder | SPOT peptide array binding signal intensity |
| --- | --- |
| VQKRKLPLPGSIASA | 1.5 |

Target: ScNbp2
Assay: as above
Procedure: as §1

| Binder | SPOT peptide array binding signal intensity |
| --- | --- |
| VQKRKLPLPGSIASA | ≤ 0 |

Target: ScPex13
Assay: as above
Procedure: as §1

| Binder | SPOT peptide array binding signal intensity |
| --- | --- |
| VQKRKLPLPGSIASA | 1 |

Target: ScRvs167
Assay: as above
Procedure: as §1

| Binder | SPOT peptide array binding signal intensity |
| --- | --- |
| VQKRKLPLPGSIASA | 340 |

Target: ScSho1
Assay: as above
Procedure: as §1

| Binder | SPOT peptide array binding signal intensity |
| --- | --- |
| VQKRKLPLPGSIASA | 50 |

Target: ScSla1-D1-D2
Assay: as above
Procedure: as §1

| Binder | SPOT peptide array binding signal intensity |
| --- | --- |
| VQKRKLPLPGSIASA | 180 |

Target: ScSla1-D3
Assay: as above
Procedure: as §1

| Binder | SPOT peptide array binding signal intensity |
| --- | --- |
| VQKRKLPLPGSIASA | 32.5 |

Target: SpAbp1-D1
Assay: as above
Procedure: as §1

| Binder | SPOT peptide array binding signal intensity |
| --- | --- |
| VQKRKLPLPGSIASA | 174 |

Target: SpBbc1
Assay: as above
Procedure: as §1

| Binder | SPOT peptide array binding signal intensity |
| --- | --- |
| VQKRKLPLPGSIASA | 0.5 |

Target: SpBzz1-D1
Assay: as above
Procedure: as §1

| Binder | SPOT peptide array binding signal intensity |
| --- | --- |
| VQKRKLPLPGSIASA | 232 |

Target: SpBzz1-D2
Assay: as above
Procedure: as §1

| Binder | SPOT peptide array binding signal intensity |
| --- | --- |
| VQKRKLPLPGSIASA | ≤ 0 |

Target: SpCyk3
Assay: as above
Procedure: as §1

| Binder | SPOT peptide array binding signal intensity |
| --- | --- |
| VQKRKLPLPGSIASA | 15 |

Target: SpHof1
Assay: as above
Procedure: as §1

| Binder | SPOT peptide array binding signal intensity |
| --- | --- |
| VQKRKLPLPGSIASA | 197 |

Target: SpHof1-2
Assay: as above
Procedure: as §1

| Binder | SPOT peptide array binding signal intensity |
| --- | --- |
| VQKRKLPLPGSIASA | 253 |

Target: SpHof1-3
Assay: as above
Procedure: as §1

| Binder | SPOT peptide array binding signal intensity |
| --- | --- |
| VQKRKLPLPGSIASA | 397 |

Target: SpHse1
Assay: as above
Procedure: as §1

| Binder | SPOT peptide array binding signal intensity |
| --- | --- |
| VQKRKLPLPGSIASA | 34.1 |

Target: SpLsb1
Assay: as above
Procedure: as §1

| Binder | SPOT peptide array binding signal intensity |
| --- | --- |
| VQKRKLPLPGSIASA | 50.6 |

Target: SpLsb4
Assay: as above
Procedure: as §1

| Binder | SPOT peptide array binding signal intensity |
| --- | --- |
| VQKRKLPLPGSIASA | 275 |

Target: SpMyo1
Assay: as above
Procedure: as §1

| Binder | SPOT peptide array binding signal intensity |
| --- | --- |
| VQKRKLPLPGSIASA | ≤ 0 |

Target: SpNbp2
Assay: as above
Procedure: as §1

| Binder | SPOT peptide array binding signal intensity |
| --- | --- |
| VQKRKLPLPGSIASA | 7 |

Target: SpPex13
Assay: as above
Procedure: as §1

| Binder | SPOT peptide array binding signal intensity |
| --- | --- |
| VQKRKLPLPGSIASA | ≤ 0 |

Target: SpRvs167
Assay: as above
Procedure: as §1

| Binder | SPOT peptide array binding signal intensity |
| --- | --- |
| VQKRKLPLPGSIASA | 55.4 |

Target: SpSla1-D1-D2
Assay: as above
Procedure: as §1

| Binder | SPOT peptide array binding signal intensity |
| --- | --- |
| VQKRKLPLPGSIASA | 16.2 |

Target: SpSla1-D3
Assay: as above
Procedure: as §1

| Binder | SPOT peptide array binding signal intensity |
| --- | --- |
| VQKRKLPLPGSIASA | ≤ 0 |
